In PubChem BioAssay AID1159580 (chemical genetic matrix, 2015):
“And” between values parts separate entries of the source, which are not always exact repeats. Equal values may be shown once. The campaign covered roughly 5,500 compounds. About 2,000 (36%) were called active. Another 18% or so got no clear call; they are omitted. No stated cut-off is given here; in the data, active means normalized growth mostly below about 0.91 (no sharp cut-off); inconclusive means no clear call, values can overlap the other calls; inactive means mostly above about 0.92. This is one part of the list.

Assay: chemical genetic growth profiling, strain panel (AID 1159580);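 further: tested at 20 µM; growth read once vehicle control cultures reached saturation at 30 °C; 1 = growth at the plate median or of vehicle wells; lower values mean less growth of the strain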
Settings: S. cerevisiae deletion strains, growth OD

Measured: normalized growth

COC(=O)C1[C@H]2C[C@H]3c4[nH]c5ccccc5c4CCN3C[C@@H]2CC[C@@H]1O (some centres not stated)
inactive: locus YAL013W, strain DEP1, active compounds read low 1.02 | locus YAL021C, strain ccr4, active compounds read low 0.991 | locus YAL026C, strain drs2, active compounds read low 0.981 | locus YAL030W, strain snc1, active compounds read low 0.976 | locus YBL061C, strain skt5, active compounds read low 0.982 | locus YBR009C, strain hhf1, active compounds read low 0.978 | locus YBR021W, strain FUR4, active compounds read low 1.01 | locus YBR023C, strain chs3, active compounds read low 0.964 | locus YBR171W, strain sec66, active compounds read low 0.96 | locus YBR229C, strain ROT2, active compounds read low 1 | locus YBR231C, strain swc5, active compounds read low 0.965 | locus YBR279W, strain paf1, active compounds read low 0.962 | locus YCL011C, strain gbp2, active compounds read low 0.954 | locus YCL016C, strain dcc1, active compounds read low 0.973 | locus YCL029C, strain bik1, active compounds read low 1.03 | locus YCL061C, strain MRC1, active compounds read low 0.976 | locus YCL069W, strain vba3, active compounds read low 0.981 | locus YCR088W, strain abp1, active compounds read low 0.977 | locus YDL005C, strain med2, active compounds read low 0.971 | locus YDL035C, strain GPR1, active compounds read low 1.02 | locus YDL040C, strain nat1, active compounds read low 0.974 | locus YDL074C, strain BRE1, active compounds read low 1.05 | locus YDL101C, strain DUN1, active compounds read low 1.01 | locus YDL134C, strain PPH21, active compounds read low 1.02 | locus YDL185W, strain tfp1, active compounds read low 1.02 | locus YDL192W, strain arf1, active compounds read low 1.02 | locus YDR001C, strain nth1, active compounds read low 0.964 | locus YDR069C, strain doa4, active compounds read low 0.954 | locus YDR101C, strain arx1, active compounds read low 1.01 | locus YDR137W, strain rgp1, active compounds read low 0.945 | locus YDR150W, strain NUM1, active compounds read low 1.01 | locus YDR159W, strain sac3, active compounds read low 0.925 | locus YDR162C, strain NBP2, active compounds read low 1.01 | locus YDR195W, strain ref2 0.943 | locus YDR297W, strain sur2, active compounds read low 0.979 | locus YDR318W, strain mcm21, active compounds read low 1.03 | locus YDR334W, strain swr1, active compounds read low 0.946 | locus YDR335W, strain msn5, active compounds read low 0.97 | locus YDR388W, active compounds read low 1.02 | locus YDR392W, strain spt3, active compounds read low 1.01 | locus YDR502C, strain sam2, active compounds read low 1.01 | locus YEL003W, strain gim4, active compounds read low 0.97 | locus YEL037C, strain rad23, active compounds read low 0.979 | locus YEL061C, strain CIN8 (second series), active compounds read low 0.962 | locus YEL061C, strain CIN8, active compounds read low 1.01 | locus YER015W, strain faa2, active compounds read low 0.983 | locus YER016W, strain bim1, active compounds read low 0.982 | locus YER110C, active compounds read low 1.01 | locus YER111C, strain swi4, active compounds read low 0.986 | locus YER155C, strain BEM2 (second series), active compounds read low 0.945 | locus YER155C, strain BEM2, active compounds read low 1.01 | locus YER167W, strain BCK2, active compounds read low 1.01 | locus YFR010W, strain ubp6, active compounds read low 0.952 | locus YGL078C, strain dbp3, active compounds read low 1.01 | locus YGL086W, strain mad1, active compounds read low 1 | locus YGL167C, strain pmr1, active compounds read low 0.944 | locus YGL173C, strain kem1, active compounds read low 0.989 | locus YGL227W, strain vid30, active compounds read low 0.962 | locus YGL240W, strain doc1, active compounds read low 0.954 | locus YGL248W, strain PDE1, active compounds read low 1.01 | locus YGL253W, strain hxk2, active compounds read low 0.975 | locus YGR078C, strain PAC10, active compounds read low 1.03 | locus YGR135W, strain pre9, active compounds read low 1.01 | locus YGR229C, strain SMI1, active compounds read low 1.01 | locus YGR252W, strain gcn5, active compounds read low 0.976 | locus YHR013C, strain ard1, active compounds read low 0.979 | locus YHR027C, strain rpn1, active compounds read low 0.972 | locus YHR030C, strain SLT2, active compounds read low 1.02 | locus YHR079C, strain IRE1 (second series), active compounds read low 1.02 | locus YHR079C, strain IRE1, active compounds read low 1.02 | locus YHR094C, strain hxt1, active compounds read low 1.01 | locus YHR129C, strain ARP1, active compounds read low 0.999 | locus YHR142W, strain chs7, active compounds read low 0.983 | locus YHR200W, strain rpn10, active compounds read low 1.02 | locus YIL066C, strain RNR3, active compounds read low 1.02 | locus YIL073C, strain SPO22, active compounds read low 1.05 | locus YIL125W, strain kgd1, active compounds read low 1.01 | locus YIR030C, strain dcg1, active compounds read low 1.02 | locus YJL092W, strain hpr5, active compounds read low 0.982 | locus YJL095W, strain BCK1 (second series), active compounds read low 0.981 | locus YJL095W, strain BCK1, active compounds read low 1.05 and 1.01 | locus YJL115W, strain asf1, active compounds read low 0.966 | locus YJL129C, strain trk1, active compounds read low 0.977 | locus YJL134W, strain LCB3, active compounds read low 1.01 | locus YJL154C, strain vps35, active compounds read low 0.964 | locus YJL164C, strain tpk1, active compounds read low 1 | locus YJL166W, strain qcr8, active compounds read low 0.953 | locus YJL168C, strain set2, active compounds read low 1.02 | locus YJL187C, strain SWE1 (second series), active compounds read low 1.03 | locus YJL187C, strain SWE1, active compounds read low 0.98 | locus YJR043C, strain POL32, active compounds read low 1.02 | locus YJR066W, strain TOR1, active compounds read low 1.02
